In the library only some 21% were active in any assay of this set; here they are far more common.
DT40 TDP1 no CPT – qHTS for Inhibitors of human tyrosyl-DNA phosphodiesterase 1 (TDP1): qHTS in cells in absence of CPT | DT40 Tdp1-/- hTDP1 cells, no CPT, ATP luminescence, 48 h | 420,000 compounds, 15% hits | AID 686978, 2013 | Potency, µM (top dose mostly 46.2 µM), without a hit: top-dose activity change, negative = growth inhibition, most hits filed as inhibitors; also: potency is read from the fitted curve at half-maximal effect; nearly all actives have a fitted effect of over 55% in size
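Camptothecin absent (DMSO only). Human TDP1-complemented DT40 knockout cells, 400 cells/well, 37 °C for minimum 48 hr; ATP measured via CellTiter-Glo, 30 min dark incubation, luminescence.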
IL1B secr inh – inflammasome signaling inhibition, IL-1 beta readout. THP-1 LPS/ATP IL-1B secretion, AlphaLISA, 16 h; hits give low values. activity change, % at 57.5 µM. 360,000 compounds, 4.7% hits. AID 743279; in the data active = activity change below about -50%; inconclusive = mostly about -30% to -49%
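THP-1 cells pretreated 1 hr with compounds (up to 57.5 uM final), then stimulated with LPS (250 ng/mL final) plus ATP (1.25 mM final); secreted IL-1B measured by AlphaLISA after 16 hr, decreased signal indicating inhibition.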
Gal4-VP16 FLuc – inhibits Gal4-VP16 luciferase reporter, ROR gamma counter-screen. 310,000 compounds, 3.5% hits. Potency, µM (highest dose often 53.6 µM), inactives show at the top dose activity, negative = inhibition, actives largely listed as inhibitors. Drosophila S2 Gal4-VP16 UAS-luciferase, luminescence, 20 h;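 also: Gal4-VP16 expression switched on by copper sulfate through the metallothionein promoter; potency is read from the fitted curve at half-maximal effect; nearly all actives have a fitted effect of over 50% in size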
DT40 TDP1 CPT – DT40-hTDP1 cell growth loss with CPT | chicken DT40 Tdp1-/-;hTDP1 cells + 20 nM CPT, ATP luminescence, 48 h | 420,000 compounds, 12% hits | AID 686979 | Potency, µM (titrated, usually from 46.2 µM), without a hit: at the top dose activity change, negative = growth inhibition, usual class: inhibitors; also: potency is read from the fitted curve at half-maximal effect; nearly all actives have a fitted effect of over 55% in size
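Chicken DT40 Tdp1-/- cells stably complemented with human TDP1 were seeded at 400 cells/well in medium containing 20 nM camptothecin, exposed to pin-transferred compounds, and grown at 37 °C for at least 48 hr. Viability was read as ATP luminescence.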
ELG1 repair inh – blocks ELG1-dependent DNA repair in HEK293T cells | 330,000 compounds, 2.3% hits | HEK293T ELG1-luciferase reporter, luminescence, 16 h; DNA damage induced by 5-fluorouridine | Potency, µM (series often up to 46.1 µM), for inactives: at the highest dose activity change, negative = inhibition, hits mostly inhibitors; also: potency is read from the fitted curve at half-maximal effect; nearly all actives have a fitted effect of over 55% in size
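Cells (2,000 per well) received 5-fluorouridine plus test compound or DMSO and were incubated 16 hr at 37 °C, 5% CO2. Luciferase activity was read by luminescence 30 min after ONE-Glo addition; signal suppression marked inhibition of damage-induced ELG1 function.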
RORgamma inh – inhibitors of mouse ROR gamma transcriptional activity; Potency, µM (titrated, usually from 53.6 µM), inactives show at the highest dose activity change, negative = inhibition, actives largely listed as inhibitors; Drosophila S2 Gal4-RORgamma UAS-luciferase reporter, 20 h; P51450; 310,000 compounds, 5.4% hits; also: potency is read from the fitted curve at half-maximal effect; nearly all actives have a fitted effect of over 60% in size
Target sequence (P51450 whole entry, looked up, the tested form may be a part): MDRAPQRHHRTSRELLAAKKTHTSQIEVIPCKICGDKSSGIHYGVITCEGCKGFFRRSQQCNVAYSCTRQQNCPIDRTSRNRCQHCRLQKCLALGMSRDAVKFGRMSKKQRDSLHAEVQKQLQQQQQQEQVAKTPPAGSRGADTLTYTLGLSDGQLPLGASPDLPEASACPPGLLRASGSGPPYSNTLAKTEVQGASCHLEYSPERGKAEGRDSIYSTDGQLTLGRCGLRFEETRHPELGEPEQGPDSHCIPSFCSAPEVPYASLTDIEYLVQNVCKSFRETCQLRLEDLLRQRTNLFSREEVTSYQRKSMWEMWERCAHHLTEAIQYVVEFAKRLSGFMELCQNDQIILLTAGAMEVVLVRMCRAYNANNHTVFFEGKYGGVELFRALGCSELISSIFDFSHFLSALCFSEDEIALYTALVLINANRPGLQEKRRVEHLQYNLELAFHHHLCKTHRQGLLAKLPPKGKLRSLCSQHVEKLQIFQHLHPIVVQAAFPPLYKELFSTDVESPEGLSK
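A Gal4/UAS one-hybrid system in insect cells: metallothionein-promoter Gal4–ROR gamma fusion plus Photinus luciferase reporter. Copper sulfate 700 uM final, 20 hr ambient incubation, luminescent detection after 10 min with reagent.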
* hit, by the source's call; ? = inconclusive; / = no result shown; [ ] = another dose, or the depositor's remark. Unless noted, calls follow the shape of the dose curve; as a rule, active = well fitted curve in the direction sought with a large enough effect; inconclusive = small, poorly fitted or top-dose-only effect, or another doubt; inactive = no such curve, though single readings can be large; an effect the other way counts as inactive or inconclusive. % is scaled to controls: 0 for no effect and ±100 for the full control effect.

SMILES	DT40 TDP1 no CPT	IL1B secr inh	Gal4-VP16 FLuc	DT40 TDP1 CPT	ELG1 repair inh	RORgamma inh
O=c1cc(-c2ccccc2)oc2c1ccc1ccccc12	?	/	-18.9%	14.2%	/	0.2%
COc1ccc(C(=O)OCC(=O)N2c3ccccc3CC2C)cc1S(=O)(=O)N1CCOCC1 (stereo not drawn)	-5.5%	-4.0	/	5.8%	/	/
CCOC(=O)C(=CNc1cc(C)ccc1-n1cccc1)C(=O)OCC	16.4µM*	/	-1.6%	18.4µM*	?	14.0%
COc1ccc(C2OC(=O)CC2C(=O)N2CCN(c3cc(Cl)ccc3C)CC2)cc1OC (stereo not drawn)	?	-3.2	-3.3%	20.6µM*	-17.4%	-36.0%
CCOC(=O)[C@]12CCCC=C1N(CCc1ccc(OC)c(OC)c1)C(=O)[C@H](CC(=O)N1CCSCC1)C2	?	-9.9	/	16.4µM*	/	/
CCCN(C(=O)CCn1cnc2onc(-c3ccc(F)cc3)c2c1=O)c1ccccc1C	16.4µM*	/	/	18.4µM*	/	/
O=C(O)[C@H]1CCCNC1	-1.3%	/	-7.5%	5.7%	/	25.9%
CC1=CC(C)(C)NC(=S)N1c1ccc(C)cc1	23.1µM*	7.9	3.55µM*	20.6µM*	-27.0%	1.58µM*
CCC1CN(Cc2cccc3nccnc23)Cc2cc(OC)ccc2O1 (stereo not drawn)	?	/	/	2.4%[9.04 µM]	/	/
COc1ccccc1C(C)Nc1ccc(S(=O)(=O)N2CCN(C)CC2)cc1[N+](=O)[O-] (stereo not drawn)	?	-15.5	/	?	-19.3%	/
OC(c1ccccc1)(c1nc(/C=C/c2ccc(C(F)(F)F)cc2)cs1)C(F)(F)F (stereo not drawn)	23.1µM*	-2.1	/	?	/	/
OC(COc1ccccc1)CN1CCN(Cc2ccc3c(c2)OCO3)CC1 (stereo not drawn)	-16.0%	30.5	15.6%[10 µM]	9.0%	-5.7%	13.3%
CC(C)NC(=O)c1ccccc1NC(=O)C1COc2ccccc2O1 (stereo not drawn)	20.6µM*	0.0	3.5%	?	20.6µM*	?
O=C(C[n+]1cccc(C(=O)N/N=C/c2ccc(Br)cc2)c1)c1ccccc1	-11.1%	-5.5	/	-0.7%	15.3%	/
CCC1=Nc2cc(C(=O)NCc3ccco3)ccc2Sc2ccc(Cl)cc21	1.03µM*	29.1	5.2%	1.3µM*	-17.5%	-5.8%[10 µM]
CCCCNC(=O)c1onc(CSc2ccc(C)c(C)c2)c1C(=O)O	-0.9%	-4.4	0.2%	-13.0%	5.0%	-1.1%
NNC(=O)c1ccc(-c2cccc([N+](=O)[O-])c2)o1	-9.6%	-25.0	15.1%	?	0.7%	4.8%
COc1ccc2[nH]cc(CCNc3cc(-c4ccccc4C)ncn3)c2c1	16.4µM*	/	-8.8%	9.2µM*	/	-7.4%
Cc1ccc(-n2c(C)cc(/C=N/NC(N)=S)c2C)cc1	3.66µM*	34.1	4.47µM*	3.66µM*	?	2.82µM*
O=C(CCn1c(=O)c2cccn2c2cccnc21)N1CCN(c2cccc(Cl)c2)CC1	14.6µM*	22.9	?	18.4µM*	?	-27.3%
CCC(=O)c1ccc(N2CCN(C(=O)c3cccs3)CC2)c(F)c1	20.6µM*	6.5	?	?	?	?
COc1ccccc1NC(=O)/C(C#N)=C/c1cccn1C	-27.4%	8.8	/	-15.0%	/	/
CS(=O)(=O)N1CCCCC1CCN1CCCCC1 (stereo not drawn)	-2.8%	-10.6	/	3.4%	/	/
CCNC(=S)N1CCc2cc(OC)c(OC)cc2C1COc1ccccc1OC (stereo not drawn)	-7.7%	-18.7	-1.8%	-14.1%	?	?
O=C(NCc1cccs1)C1CCN(C(=O)N2CCOc3ccccc32)CC1	-6.9%	/	/	-22.1%	/	/
SMILES	DT40 TDP1 no CPT	IL1B secr inh	Gal4-VP16 FLuc	DT40 TDP1 CPT	ELG1 repair inh	RORgamma inh
COc1ccc(CCNC(=O)c2ccc(-c3cccc([N+](=O)[O-])c3)o2)cc1OC	20.6µM*	-28.9	-1.2%[10 µM]	?	?	31.8%
Cc1c(N2C(=O)/C(=C3\C(=O)N(CC(=O)O)c4ccccc43)SC2=S)c(=O)n(-c2ccccc2)n1C	?	0.0	-0.3%	?	?	?
CCCc1oc2ccc(NS(=O)(=O)c3ccc(OCC)cc3)cc2c1C(=O)OCC	5.8µM*	/	/	6.51µM*	/	/
COc1ccc(C(=O)N2CCC[C@@]3(CCN(C)C3)C2)cc1	-17.6%	/	-3.8%	-6.7%	/	-17.0%
CC1=CC2=NC(=O)/C(=C\c3cccn3CCOc3cccc(C)c3)C(=N)N2O1	?	-55.6*	?	7.5%	23.1µM*	15.8µM*
CCCCNC(=O)CNC(=O)c1nn(-c2ccc(OC)c(OC)c2)c(=O)c2ccccc12	?	2.3	/	-23.7%	/	/
COc1cccc(CNC(=O)CN2C(=O)CCSc3ccc(S(=O)(=O)N4CCCC4)cc32)c1	13.5%	?	3.8%	-1.4%	?	8.9%
Cc1nnc(NC(=O)c2ccc(S(=O)(=O)N3CCCCCC3)cc2)o1	?	-3.7	1.26µM*	-22.5%	-11.3%	0.708µM*
Cc1cc(N/N=C/c2ccccc2[N+](=O)[O-])nc(-n2nc(C)cc2C)n1	0.92µM*	-97.4*	0.891µM*	1.16µM*	13µM*	?
O=C(c1cn(-c2ccccc2)nc1-c1cccs1)N(CCO)Cc1ccccc1	18.4µM*	-11.2	?	-28.7%	?	16.1%
CC(OC(=O)c1ccc(NS(=O)(=O)c2ccc3[nH]c(=O)[nH]c3c2)cc1)C(=O)Nc1ccc(Cl)cc1 (stereo not drawn)	-22.7%	?	-8.0%	3.2%	?	-6.7%
Cc1ccc(C)c(CN2CCCN(CC(=O)Nc3ccc(C)c(C)c3)S2(=O)=O)c1	16.4µM*	/	/	?	/	/
O=C(COc1ccc(Cl)cc1[N+](=O)[O-])N/N=C/c1cccs1	29.1µM*	-19.7	-13.1%	-18.7%	3.8%	?
O=C(CSc1ccncc1)NCC1Cc2cccc(-c3cncnc3)c2O1 (stereo not drawn)	-26.9%	/	/	?	/	/
COc1ccc(-c2nn(C)c3sc(C(=O)N4CCOCC4)cc23)cc1OC	?	-19.9	0.7%	-17.0%	?	-4.0%
Cc1cc(C)nc(N/C(=N\S(=O)(=O)Cc2ccccc2)Nc2ccc(F)c(Cl)c2)n1	25.9µM*	3.7	?	18.4µM*	?	-15.2%
Cc1ccc(O)c(NC(=O)c2ccc(Br)c(S(=O)(=O)N3CCCCC3)c2)c1	5.17µM*	/	/	9.2µM*	/	/

Source: PubChem BioAssay (National Center for Advancing Translational Sciences (NCATS))
